# Compounds with a hit are over-represented: about 19% of the library has one in this group of screens.
# DT40 TDP1 no CPT = qHTS for Inhibitors of human tyrosyl-DNA phosphodiesterase 1 (TDP1): qHTS in cells in absence of CPT. DT40 Tdp1-/- hTDP1 cells, no CPT, ATP luminescence, 48 h. AID 686978, 2013. Potency, µM (series often up to 46.2 µM), inactives show at the highest dose activity change, negative = growth inhibition, usual class: inhibitors. actives 15% (n = 420,000); further: potency means the concentration at half of the fitted maximal effect; on the % scale 0 is the no-effect control and ±100 the full control effect; nearly all actives have a fitted effect of over 55% in size
#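 No-CPT arm: Tdp1-/-;hTDP1 DT40 cells (400/well) plus compounds, incubated ≥48 hr at 37 °C. Readout CellTiter-Glo luminescence.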
# TDP1 cell CPT = qHTS for Inhibitors of human tyrosyl-DNA phosphodiesterase 1 (TDP1): qHTS in cells in presence of CPT | actives 12% (n = 420,000) | chicken DT40 Tdp1-/-;hTDP1 cells + 20 nM CPT, ATP luminescence, 48 h | Potency, µM (top dose mostly 46.2 µM), for the others: at the top dose activity change, negative = growth inhibition, most hits filed as inhibitors; further: potency means the concentration at half of the fitted maximal effect; on the % scale 0 is the no-effect control and ±100 the full control effect; nearly all actives have a fitted effect of over 55% in size
#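 Chicken DT40 Tdp1-/- cells stably complemented with human TDP1 were seeded at 400 cells/well in medium containing 20 nM camptothecin, exposed to pin-transferred compounds, and grown at 37 °C for at least 48 hr. Viability was read as ATP luminescence.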
# SW480 rereplic = A quantitative high throughput screen for small molecules that induce DNA re-replication in SW480 colon adenocarcinoma cells. Potency, µM (doses to about 46.1 µM), for inactives: at the top dose re-replication activation, hits mostly activators. AID 624297, 2012. actives 1.8% (n = 340,000). SW480 DNA re-replication, Hoechst DNA content imaging, 48 h; further: potency means the concentration at half of the fitted maximal effect; % of control where 0% means no effect; nearly all actives have a fitted effect of over 55% in size
#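 Per well, 250 cells were exposed to pinned compound for 48 hr. Nuclear DNA was visualised with Hoechst (40 min, 37 C) and total object intensity recorded by fluorescence scanning.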
# MCF10A rereplic = A quantitative high throughput screen for small molecules that induce DNA re-replication in MCF 10a normal breast cells | MCF 10A DNA re-replication, Hoechst nuclear intensity, 48 h | Potency, µM (highest dose often 46.1 µM), without a hit: top-dose activity, positive = re-replication, actives largely listed as activators | actives 2.9% (n = 350,000) | AID 624296, 2012; further: potency means the concentration at half of the fitted maximal effect; % of control where 0% means no effect; nearly all actives have a fitted effect of over 50% in size
# IL1B secr inh = qHTS for Inhibitors of Inflammasome Signaling: IL-1-beta AlphaLISA Primary Screen | actives 4.7% (n = 360,000) | THP-1 LPS/ATP IL-1B secretion, AlphaLISA, 16 h; active compounds read low | activity change, % at 57.5 µM; in the data active means activity change below about -50%; inconclusive means mostly about -30% to -49%; further: on the % scale 0 is the no-effect control and ±100 the full control effect
#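 Secreted IL-1B measured by AlphaLISA bead assay after 16 h compound exposure of THP-1 cells; compounds (final up to 57.5 uM) added 1 h before LPS (250 ng/mL) and ATP (1.25 mM) stimulation; lower signal means less secretion.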
# BCR signal inh = qHTS Assay to Find Inhibitors of Chronic Active B-Cell Receptor Signaling; ABC-DLBCL IkBa-CBG/CBR reporter, luminescence ratio, 4 h; Potency, µM (doses to about 46.1 µM), without a hit: at the top dose activity change, negative = inhibition, usual class: inhibitors; actives 0.05% (n = 340,000); AID 493014, 2011; active means well fitted inhibition curve with a large enough effect in the signal ratio, with a control signal flat, not every such curve was filed as active; inconclusive means small, poorly fitted or top-dose-only effect, or effect the other way, or a change in a side signal; the % refers to the signal ratio;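 further: potency means the concentration at half of the fitted maximal effect; plate controls were basal doxycycline-induced cells for no effect and cells given 10 µM MG132 for full effect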
#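 TMD8 human ABC-DLBCL cells with doxycycline-inducible IκBα–green luciferase fusion and unfused red luciferase, in 0.5% FBS medium; compounds up to 46 uM, 4 h at 37C. Green/red luminescence ratio, filter-overlap corrected, fitted to concentration-response curves.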
# The depositor's hits bear a star; ? = inconclusive; nt = not tested or not shown; [ ] = another dose, or the depositor's remark. Unless noted, the call rests on the fitted dose curve; in most records, active means well fitted curve in the direction sought with a large enough effect; inconclusive means small, poorly fitted or top-dose-only effect, or another doubt; inactive means no such curve, though single readings can be large; an effect the other way counts as inactive or inconclusive.
SMILES,DT40 TDP1 no CPT,TDP1 cell CPT,SW480 rereplic,MCF10A rereplic,IL1B secr inh,BCR signal inh
COc1cc(OC)c(OC)cc1CNCc1ccc2c(c1)OCO2,?,-7%,-1%,-7%,-11,-7%
COc1ccccc1CN1CCCC2(CCN(S(C)(=O)=O)CC2)C1,-6%,12%,nt,nt,nt,nt
COc1ccccc1NC(=O)CSC(N)=O,21µM*,?,1%[9.22 µM],?,?,4%
CC(C)(C)c1ccc(C(=O)N2CCC(C(=O)NC3CCCCCC3)CC2)cc1,21µM*,?,?,?,?,-14%
CCCC(=O)Nc1nc(C)c(-c2csc(Nc3cc(OC)ccc3OC)n2)s1,6.5µM*,4.6µM*,8%,-1%,-1,-18%
CCN(Cc1nc2ccccc2c(=O)[nH]1)C(=O)c1cccc(S(=O)(=O)N2CCc3ccccc32)c1,16µM*,?,-3%,9%,19,-5%
Cc1ccccc1CN1C(=O)[C@H]2Cc3c([nH]c4ccccc34)C(C)(C)N2C1=O,nt,nt,3%,?,nt,nt
CC(C)NC(=O)CN1C(=O)c2cccc3cccc1c23,9%,0%,5%,-14%,-3,-1%
CCCC(C)C(=O)Nc1nc(C)c(-c2csc(Nc3cc(OC)ccc3OC)n2)s1 (centres undefined),6.5µM*,4.6µM*,1%,?,-3,?
O=C(CCn1c(=O)oc2cc(Cl)ccc21)Nc1ccc(N2CCOCC2)cc1,-27%,-3%,2%,-16%,5,-7%
C[C@@H]1CN([C@H](C)CO)C(=O)c2cc(Br)cnc2O[C@@H]1CN(C)C(=O)Nc1ccccc1,-12%,-7%,nt,nt,19,nt
O=C(COc1ccc(Cl)cc1Br)Nc1ccncc1,10µM*,?,2%,-2%,?,?
COc1ccc(-c2cc3ccccc3s2)cc1[C@H]1[C@H]2C=CC[C@@H](C)[C@@H]2C(=O)N1Cc1ccccc1,18µM*,?,-2%,-13%,17,?
O=C1NC[C@H](Cc2ccccc2)N(C[C@@H]2CCCN2C[C@H](Cc2ccccc2)N2C[C@H](Cc3ccccc3)N(CC3CCCCC3)C(=O)C2=O)C1=O,23µM*,16µM*,nt,nt,-77*,nt
COc1ccc(C)cc1N(C)C(=O)Cc1c(C(=O)O)n(C)c2ccccc12,5.2µM*,0%,-1%,10%,10,4%
COc1cc2c(NC3CCN(C)CC3)nc(N3CCCN(C)CC3)nc2cc1OCCCCCN(C)C,14µM*,11µM*,nt,nt,nt,nt
COc1cccc(CCNC(=O)C2CCCN(c3ncnc4c3nc3n4CCCCC3)C2)c1OC (centres undefined),?,-3%,?,9%,60,-14%
CC(C)=CCC[C@H](C)CC1Cc2[nH]c(=S)[nH]c(=O)c2C(c2ccc(Cl)cc2)O1 (some centres undefined),?,?,nt,nt,-20,nt
OCC1(Cc2ccccc2)CCN(Cc2ccc(C(F)(F)F)cc2)CC1,18µM*,23µM*,3%,?,-51*,-1%
O=C(CC1(O)C(=O)Nc2ccccc21)c1ccccc1O (centres undefined),-5%,3%,-2%,7%,41,9%
CCOc1cc(C#N)c(NC(=O)c2ccco2)cc1OCC,6.5µM*,12µM*,9.2µM*,?,21,?
CCOc1ccc(-c2nc(CSCC(=O)N3CCN(c4ccc(F)cc4)CC3)c(C)o2)cc1,-22%,-18%,nt,nt,nt,-1%
O=C(Cn1c(=O)c2cccn2c2ccc(F)cc21)N1CCN(c2ccc(F)cc2)CC1,?,?,-9%,-28%,-5,-10%
CN(C(=O)c1cc2c(s1)-c1ccc(Cl)cc1SC2)c1cccc(C(F)(F)F)c1,16µM*,15µM*,nt,nt,nt,nt
COc1cc(NC(=O)c2ccc(S(=O)(=O)N(C)c3ccccc3)cc2)cc(OC)c1,16µM*,?,-32%,2%,-17,-1%
SMILES,DT40 TDP1 no CPT,TDP1 cell CPT,SW480 rereplic,MCF10A rereplic,IL1B secr inh,BCR signal inh
Cc1cc(Cl)ccc1OCCSc1nnc(-c2cccs2)o1,?,-1%,nt,nt,nt,nt
C=CCSc1ncc(C(=O)OCC)c(N)n1,2%,-5%,0%,1%,13,9%
OC[C@@H]1CN(Cc2ccc(-c3ccccc3)cc2)C[C@H](n2cnc3c(NCc4ccncc4)ncnc32)O1,3.3µM*,2.9µM*,nt,nt,-10,nt
O=C(N/N=C/c1cc(Br)ccc1O)c1cccc(N2CCCC2=O)c1,4.6µM*,1.6µM*,nt,22%,42,-3%
Cc1csc(NCC(=O)c2c(C)[nH]c3ccccc23)n1,12%,7%,nt,nt,nt,nt
Cc1ccc(NC(=O)CC2Sc3ccccc3NC2=O)c(C)c1 (centres undefined),23µM*,?,nt,nt,nt,nt
Cc1cc(=O)[nH]c2nnc(SCc3cccc(F)c3)n12,-6%,6%,nt,nt,nt,?
CC1=CC(C2CC(=O)N(c3ccc(C)cc3)C2=O)CC2C(=O)N(c3ccc(C)cc3)C(=O)C12 (centres undefined),?,12%,?,2%,0,0%
CCOc1ccc(C2CC(=O)c3c([nH]c(C(=O)OC4CCC(C)CC4)c3C)C2)cc1 (centres undefined),-9%,-10%,nt,nt,nt,nt
CN(C)c1ccc(NC(=O)CSc2nc(N)c(C(=O)Nc3ccc(N(C)C)cc3)s2)cc1,13µM*,10µM*,9%,2%,?,?
C[C@H](CCC(=O)NCC(=O)O)[C@H]1CC[C@H]2[C@@H]3[C@H](O)C[C@@H]4C[C@H](O)CC[C@]4(C)[C@H]3C[C@H](O)[C@]12C,?,5%,8%,10%,-16,1%
Cc1onc(-c2ccccc2Cl)c1C(=O)Nc1ccccc1,?,12µM*,-4%,5%,0,18%
CCN(CC)S(=O)(=O)c1ccc(N2CCOCC2)c(NC(=O)c2sccc2C)c1,18µM*,?,3%,?,?,-7%
CC(=O)N1CCC2(CCCN(c3ccc(-c4ccccc4)cc3)C2)CC1,16µM*,?,nt,nt,nt,nt
Cc1nc(NC(=O)C2CC2)sc1C(=O)N1CCCCC1,-8%,-4%,-7%,-7%,12,4%
Cn1ccc2c(N3CCCCCCC3)cc3c(c21)C1CCC3O1 (centres undefined),21µM*,?,nt,nt,-8,nt
